Reference: PubChem BioAssay (Tox21)
Values joined by “and” are separate entries in the source; they are usually repeats but may differ in a detail not shown here. Identical values can stand only once. Results filed as inconclusive are left out. Some structures have more than one record in an assay (separate samples or runs), and their calls can disagree. Active and inactive are the calls of the source. Unless noted, the call rests on the fitted dose curve; in most records, active means well fitted curve in the direction sought with a large enough effect in the repeat runs; inconclusive means weak or mixed curves; inactive means no such curve, though single readings can be large; an effect the other way counts as inactive or inconclusive.

Key:
[1] = qHTS assay to identify small molecule agonists of the hypoxia (HIF-1) signaling pathway - cell viability counter screen (AID 1224844; calls by dose curve; further: nearly all actives have a fitted effect of over 50% in size; further: potency means the concentration at half of the fitted maximal effect)
Method in brief: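 Viability counter screen: HRE-bla ME-180 cells plated 5 hrs before compound addition, treated 17 hrs at 37C and 5% CO2, then CellTiter-Glo added after the FRET reporter read; luminescence after 30 min.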

[2] = qHTS assay to identify small molecule agonists of H2AX (AID 1224845; active means well fitted activation curve with a large enough effect in the signal ratio in the repeat runs, not every such curve was filed as active; the % refers to the signal ratio)
Method in brief: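 Wild-type CHO-K1 cells, plated overnight, exposed 3hr at 37C to 15 concentrations (0.76% DMSO final). Lysed, then HTRF anti-pH2AX (S139) cryptate and anti-H2AX-d2 antibodies, 24 hr room temperature; 665/620 nm emission read.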

[3] = qHTS RealTime-Glo MT Cell Viability Assay in HepG2 cells - 24 hour (AID 1224867); further: nearly all actives have a fitted effect of over 50% in size; further: potency means the concentration at half of the fitted maximal effect
Method in brief: (§1)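 HepG2 cells were seeded at 600 cells/well together with NanoLuc luciferase and a cell-permeant prosubstrate, preincubated 5 h at 37 C/5% CO2, then pin-dosed with compounds in DMSO. Nonlytic luminescence from viable cells was read at each time point.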

[4] = qHTS RealTime-Glo MT Cell Viability Assay in HEK293 cells - 32 hour (AID 1224868); further: nearly all actives have a fitted effect of over 50% in size; further: potency means the concentration at half of the fitted maximal effect
Method in brief: (§2)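 HEK293 cells were seeded at 600 cells/well together with NanoLuc luciferase and cell-permeant prosubstrate, preincubated 5 h at 37 C/5% CO2, then given compound in DMSO by pintool. Luminescence from viable-cell prosubstrate reduction was read repeatedly over 40 h.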

[5] = A CellTox Green Cytotoxicity Assay to monitor cytotoxicity in HEK293 cells - 0 hour (AID 1224869); further: nearly all actives have a fitted effect of over 50% in size
Method in brief: (§3)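 Dead-cell fluorescence measured kinetically: asymmetric cyanine dye, HEK293, 600 cells/well, 5 h settle, 23 nL cpd/DMSO, 37 C, reads 0–40 h every 8 h.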

[6] = qHTS RealTime-Glo MT Cell Viability Assay in HepG2 cells - 40 hour (AID 1224870); further: nearly all actives have a fitted effect of over 50% in size; further: potency means the concentration at half of the fitted maximal effect
Method in brief: (§4)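 HepG2 cells (600/well) mixed with RealTime-Glo MT reagent, settled 5 h at 37 C/5% CO2 before compound addition. Nonlytic NanoLuc luminescence from viable-cell prosubstrate reduction read repeatedly during 40 h treatment at 37 C.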

[7] = A CellTox Green Cytotoxicity Assay to monitor cytotoxicity in HEK293 cells - 40 hour (AID 1224871); further: nearly all actives have a fitted effect of over 45% in size; further: potency means the concentration at half of the fitted maximal effect
Method in brief: as §3

[8] = qHTS RealTime-Glo MT Cell Viability Assay in HEK293 cells - 16 hour (AID 1224872); further: nearly all actives have a fitted effect of over 50% in size; further: potency means the concentration at half of the fitted maximal effect
Method in brief: as §2

[9] = qHTS RealTime-Glo MT Cell Viability Assay in HepG2 cells - 8 hour (AID 1224873); further: nearly all actives have a fitted effect of over 55% in size; further: potency means the concentration at half of the fitted maximal effect
Method in brief: as §4

[10] = qHTS RealTime-Glo MT Cell Viability Assay in HEK293 cells - 40 hour (AID 1224874); settings: RealTime-Glo luminescence; max response: stronger effect = lower value; further: nearly all actives have a fitted effect of over 50% in size; further: potency means the concentration at half of the fitted maximal effect
Method in brief: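 600 HEK293 cells per well, dispensed already mixed with RealTime-Glo MT reagents. Compound dosing came 5 h later. The same wells were read for luminescence at 0, 8, 16, 24, 32 and 40 h of exposure at 37 C.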

[11] = A CellTox Green Cytotoxicity Assay to monitor cytotoxicity in HEK293 cells - 24 hour (AID 1224875); further: nearly all actives have a fitted effect of over 45% in size
Method in brief: as §3

[12] = A CellTox Green Cytotoxicity Assay to monitor cytotoxicity in HepG2 cells - 16 hour (AID 1224876); further: nearly all actives have a fitted effect of over 45% in size
Method in brief: (§5)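 First, HepG2 cells (600/well) mixed with reagent were plated; second, after 5 h at 37 C they received compounds via pintool; third, fluorescence was measured at 0 h through 40 h at 8 h intervals.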

[13] = qHTS RealTime-Glo MT Cell Viability Assay in HepG2 cells - 32 hour (AID 1224877); further: nearly all actives have a fitted effect of over 55% in size; further: potency means the concentration at half of the fitted maximal effect
Method in brief: as §1

[14] = A CellTox Green Cytotoxicity Assay to monitor cytotoxicity in HepG2 cells - 24 hour (AID 1224878); further: nearly all actives have a fitted effect of over 45% in size
Method in brief: as §5

[15] = A CellTox Green Cytotoxicity Assay to monitor cytotoxicity in HepG2 cells - 40 hour (AID 1224879); further: nearly all actives have a fitted effect of over 40% in size; further: potency means the concentration at half of the fitted maximal effect
Method in brief: as §5

[16] = qHTS assay to identify small molecule agonists of H2AX - cell viability counter screen (AID 1224847; calls by dose curve; further: nearly all actives have a fitted effect of over 30% in size; further: potency means the concentration at half of the fitted maximal effect)
Method in brief: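 Counter-screen for viability: CellTiter-Glo ATP luminescence read after 3 h compound treatment (15-point titration, 0.76% DMSO final) of CHO-K1 cells at 37C, with 30 min room-temperature reagent incubation.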

[17] = qHTS assay to identify small molecule agonists of the hypoxia (HIF-1) signaling pathway (AID 1224846; active means well fitted activation curve with a large enough effect in the signal ratio in the repeat runs, not every such curve was filed as active; the % refers to the signal ratio)
Method in brief: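 Agonist mode reporter screen. ME-180 cells stably expressing bla under HRE control received test compounds in DMSO for 17 hrs (37C, 5% CO2), and beta-lactamase activity was then detected with the CCF4-AM FRET substrate.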

[18] = qHTS assay to identify small molecule antagonists of the estrogen related receptor (ERR) signaling pathway from Tox21 library (AID 1224848); further: nearly all actives have a fitted effect of over 50% in size; further: potency means the concentration at half of the fitted maximal effect
Method in brief: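 Compounds dissolved in DMSO are pin-transferred onto ERR reporter cells (2,000 per well) that have settled for 6 h at 37 C. Plates then incubate 18 h at 37 C before ONE-Glo luciferase reagent and a luminescence read 30 min later.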

[19] = qHTS assay to identify small molecule agonists of the estrogen related receptor (ERR) signaling pathway from Tox21 library (AID 1224849; calls by dose curve; further: nearly all actives have a fitted effect of over 15% in size); settings: ERR reporter cell line, ONE-Glo luciferase, 18 h; at 92.4 µM (top of the series) unless noted
Method in brief: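 Quantitative HTS in agonist format: NTP ERR cell line, compounds transferred in DMSO after 6 h plating, 18 h incubation at 37 C, ONE-Glo luminescence endpoint.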
On the % scale 0 is the no-effect control and ±100 the full control effect.

Cc1cc(OI)c(C(C)C)cc1-c1cc(C(C)C)c(OI)cc1C
inactive: Potency [1] | Potency [2] | Potency [3] | Potency [4] | Potency [5] | Potency [6] | Potency [7] | Potency [8] | Potency [9] | max response [10] -0.141% | Potency [11] | Potency [12] | Potency [13] | Potency [14] | Potency [15]

CCN(CC)CCNC(=O)c1ccc(NC(C)=O)cc1
inactive: Potency [1] | Potency [2] | Potency [16] | Potency [3] | Potency [4] | Potency [5] | Potency [6] | Potency [7] | Potency [8] | Potency [9] | max response [10] -0.786% | Potency [11] | Potency [12] | Potency [13] | Potency [14] | Potency [15]

CCC(=O)OC/C=C/c1ccccc1
inactive: Potency [1] | Potency [2] | Potency [16] | Potency [3] | Potency [6] | Potency [7] | Potency [8] | Potency [9] | max response [10] 1.64% and -7.61% | Potency [11] | Potency [12] | Potency [13] | Potency [14] | Potency [15]

CC(C)C(OC(=O)c1ccccc1)C(C)(C)COC(=O)c1ccccc1 (stereo unspecified)
inactive: Potency [1] | Potency [2] | outcome [17] | Potency [3] | Potency [5] | Potency [6] | Potency [7] | Potency [9] | Potency [11] | Potency [12] | Potency [13] | Potency [14] | Potency [15]

Cc1ccc(Nc2nccc(N(C)c3ccc4c(C)n(C)nc4c3)n2)cc1S(N)(=O)=O
inactive: Potency [1] | Potency [2] | outcome [17] | activity change, positive = activation [19] -54.4% [at 42.5 µM] | Potency [3] | Potency [5] | Potency [6] | Potency [9] | Potency [11] | Potency [12] | Potency [13] | Potency [14] | Potency [15]
active: Potency [18] 11.9 µM | Potency [4] 1.2 µM | Potency [8] 1.9 µM | Potency [10] 1.34 µM

CCC(C)=O
inactive: Potency [1] | outcome [17] | Potency [16] | Potency [18] | Potency [3] | Potency [5] | Potency [6] | Potency [7] | Potency [8] | Potency [9] | Potency [11] | Potency [12] | Potency [13] | Potency [14] | Potency [15]

CC(=N\O)/C(C)=N/O
inactive: Potency [1] | Potency [2] | Potency [16] | Potency [3] | Potency [4] | Potency [5] | Potency [6] | Potency [8] | Potency [9] | max response [10] -18.2% | Potency [11] | Potency [12] | Potency [13] | Potency [14] | Potency [15]

CCOC(=O)[C@@H](C)Oc1ccc(Oc2nc3ccc(Cl)cc3o2)cc1
inactive: Potency [1] | Potency [2] | outcome [17] | activity change, positive = activation [19] -39.1% | Potency [7] | Potency [11] | Potency [12] | Potency [14] | Potency [15]
active: Potency [18] 48.6 µM | Potency [4] 21.9 µM | Potency [8] 21.9 µM | Potency [9] 7.76 µM | Potency [10] 21.9 µM

Cc1cc2nc3ccc(=[N+](C)C)cc-3sc2cc1N
active: Potency [1] 5.35 µM | Potency [16] 24.7 µM | Potency [18] 0.531 µM | Potency [3] 16.9 µM | Potency [4] 2.39 µM | Potency [6] 21.3 µM | Potency [8] 2.13 µM | Potency [9] 9.52 µM | Potency [13] 19 µM
inactive: outcome [17] | activity change, positive = activation [19] -65.1% [at 42.5 µM] | Potency [7] | Potency [11] | Potency [12] | Potency [14] | Potency [15]

CNC(=O)N(c1ccccc1)c1ccccc1
inactive: Potency [1] | Potency [2] | outcome [17] | Potency [18] | activity change, positive = activation [19] -5.23% | Potency [3] | Potency [4] | Potency [6] | Potency [7] | Potency [8] | Potency [11] | Potency [12] | Potency [13] | Potency [14] | Potency [15]

Nc1ccc(C(=O)OCCCOC(=O)c2ccc(N)cc2)cc1
active: Potency [4] 43.6 µM | Potency [8] 49 µM | Potency [10] 38.9 µM
inactive: Potency [1] | Potency [2] | outcome [17] | Potency [3] | Potency [5] | Potency [6] | Potency [9] | Potency [11] | Potency [12] | Potency [13] | Potency [14] | Potency [15]

C=CCNc1nc(NCC=C)nc(N2CCN(C(c3ccc(F)cc3)c3ccc(F)cc3)CC2)n1
inactive: Potency [1] | Potency [2] | outcome [17] | Potency [3] | Potency [4] | Potency [5] | Potency [6] | Potency [7] | Potency [8] | Potency [9] | max response [10] -23.1% | Potency [11] | Potency [12] | Potency [13] | Potency [14] | Potency [15]

Cc1oncc1C(=O)Nc1ccc(C(F)(F)F)cc1
inactive: Potency [1] | Potency [2] | Potency [16] | Potency [3] | Potency [4] | Potency [6] | Potency [8] | Potency [9] | max response [10] 8.36% and -3.36% | Potency [11] | Potency [12] | Potency [13] | Potency [14]
54.9 µM (active) and inactive: Potency [15]

CC(C)(C)CC(C)(C)c1ccc(OCCO)cc1
inactive: Potency [1] | Potency [2] | activity change, positive = activation [19] -58.8% | Potency [3] | Potency [5] | Potency [6] | Potency [12] | Potency [13] | Potency [14] | Potency [15]
active: Potency [16] 100 µM | Potency [18] 3.83 µM | Potency [7] 48.7 µM | Potency [8] 6.88 µM | Potency [10] 4.87 µM

O=C(O)c1snc(Cl)c1Cl
inactive: Potency [1] | Potency [2] | outcome [17] | Potency [16] | Potency [3] | Potency [5] | Potency [6] | Potency [7] | Potency [8] | Potency [9] | max response [10] 13.2% | Potency [11] | Potency [12] | Potency [13] | Potency [14] | Potency [15]
